The source of these data is PubChem BioAssay (Tox21).

“And” between values parts separate entries of the source, which are not always exact repeats. Equal entries are not always repeated. Records with an inconclusive call do not appear. Where a call stands in place of a potency, no number is given. The source made the active and inactive calls. Calls come from the whole dose curve; as a rule, active = well fitted inhibition curve with a large enough effect in the repeat runs; inconclusive = weak or mixed curves; inactive = no such curve, though single readings can be large or run the other way.
Potency is the fitted concentration of half-maximal effect.

The nature of this assay: qHTS assay to identify small molecule antagonists of the thyroid receptor (TR) signaling pathway (AID 743065). Note: nearly all actives have a fitted effect of over 55% in size. The conditions noted are these: GH3.TRE-Luc, T3-stimulated luciferase inhibition, 23.5 h; series mostly up to 70.3 µM. The text has this:
U.S. Tox21 Program National Center for Advancing Translational Sciences [NCATS] NIH Chemical Genomics Center [NCGC] U.S. Environmental Protection Agency [EPA] National Institutes of Environmental Health Sciences [NIEHS] National Toxicology Program [NTP] U.S. Food and Drug Administration [FDA] Tox21 Assay Overview: Thyroid receptor (TR), a nuclear hormone receptor, plays an important role in development, proliferation, differentiation, metabolism, brain function, and cardiovascular system. […] To profile the Tox21 10K compound library in TR signaling, a cell-based GH3-TRE-Luc assay (GH3.TRE-Luc cell line, developed by the laboratory of Dr. Albertinka J. Murk, Wageningen University) was used to measure the inhibition of TR. GH3 (rat pituitary tumor) cells stably expressing a TR activity sensor consisting of two TR response elements and a luciferase reporter gene.
Tox21 Assay Protocol Summary: GH3.TRE-Luc cells were dispensed at 1500 cells/4 uL/well into 1536-well white solid bottom plates using a Multidrop Combi dispenser (Thermo Fisher Scientific Inc., Waltham, MA). After the assay plates were incubated at 37 C for 4 hours, 23 nL of library compound or DMSO controls was transferred to the assay plates by a pintool station (Kalypsys, San Diego, CA), followed by addition of 1 ul of T3 (1 nM, final concentration in the wells) to stimulate TR transactivation. The assay plates were incubated at 37 C for 23.5 h, and then 1 uL of CellTiter-Fluor reagent (Promega, Madision, WI) of measuring cytotoxicity was added to each well using a Bioraptr Flying Reagent Dispenser (FRD) workstation (Beckman Coulter, Indianapolis, IN, USA). The plates were incubated at 37 C and 5% CO2 for additional 30 min, and fluorescence intensity was measured by a ViewLux plate reader (PerkinElmer, Shelton, CT). For measuring luciferase reporter gene activity, 4 uL of ONE-Glo Luciferase Assay reagent (Promega) was added to each well using a Bioraptr FRD (Beckman Coulter), followed by 30 min incubation at room temperature. The luminescence intensity of plates was recorded by a ViewLux plate reader (PerkinElmer, Shelton, CT).
With `CCOP(=S)(OCC)SCn1nnc2ccccc2c1=O`, the Potency is 61.1 µM (active).

Turning to `C/C(=C\c1ccccc1)[N+](=O)[O-]`, the Potency is 6.86 µM (active).

For `c1cc2ccc3cccc4ccc(c1)c2c34`, the Potency result was “inactive”.

As for `CCN(C)N=O`, the Potency result is “inactive”.

As for `O=C(OC1CCCCC1)c1ccccc1C(=O)OC1CCCCC1`, the Potency is 72.3 µM (active).

For the compound `ClC=C(Cl)Cl`, the Potency result was “inactive”.

Turning to `COP(=S)(Oc1cc(Cl)c(Br)cc1Cl)c1ccccc1` (stereo not given), the Potency was 61.1 µM (active).

On to `O=C(O)COc1ccc(Cl)cc1`, for which the Potency entry is “inactive”.

Turning to `CCOP(=O)(OCC)SCCSCC`, the Potency result was “inactive”.

Turning to `Cc1ccc(-c2c(Cl)nc(C#N)n2S(=O)(=O)N(C)C)cc1`, the Potency was 13.7 µM (active).

Turning to `CCC(Cl)CCl` (stereo not given), the Potency result was “inactive”.

Take `CCCCNP(N)(N)=S`: the Potency result is “inactive”.

`NCC(CC(=O)O)c1ccc(Cl)cc1` (stereo not given): the Potency entry is “inactive”.

With `CC(C)(C)c1cc([N+](=O)[O-])cc([N+](=O)[O-])c1O`, the Potency is 3.43 µM (active).

With `CCOC(=O)[C@]1(c2ccccc2)Oc2ccccc2[C@@H]1N`, the Potency is 68.6 µM (active).

On to `CN1C(=O)NC(=O)C(C)(C2=CCCCC2)C1=O` (stereo not given), for which the Potency result was “inactive”.

Regarding `O=C1CN=C(c2ccccc2)c2cc(Cl)ccc2N1CC1CC1`, the Potency is 21.1 µM (active) and 51 µM (active).

`CN1C[C@H](CNC(=O)OCc2ccccc2)C[C@@H]2c3cccc4c3c(cn4C)C[C@H]21`: the Potency is 10.6 µM (active).

Regarding `C=CCCl`, the Potency entry is “inactive”.

As for `C[N+](C)(C)CCCl`, the Potency result is “inactive”.

As to `BrCCCCBr`, the Potency result was “inactive”.

For the compound `CCCCOC(=O)c1ccccc1C(=O)OCc1ccccc1`, the Potency entry is “inactive”.

On to `N#Cc1cc(I)c(O)c(I)c1`, for which the Potency is 27.3 µM (active).

Turning to `Clc1ccc(C(OCCN2CCCCC2)c2ccccc2)cc1` (stereo not given), the Potency was 11.4 µM (active).

Take `O=C(O)c1ccccc1C(=O)Nc1cccc2ccccc12`: the Potency result is “inactive”.

In the case of `CO/N=C(/C(=O)OC)c1ccccc1COc1ccccc1C`, the Potency is 3.06 µM (active).

For `CCOS(C)(=O)=O`, the Potency result is “inactive”.

For the compound `O=C(Nc1ccccc1)Nc1ccnc(Cl)c1`, the Potency is 27.3 µM (active).

On to `IC(I)=C(I)I`, for which the Potency is 6.11 µM (active).

Consider `O=[Se]=O`, for which the Potency was 21.5 µM (active).

As for `O=C(CCl)c1ccc(Cl)cc1Cl`, the Potency was 1.5 µM (active) and 3.44 µM (active).

Consider `CN(C)c1ccc(N(C)C)cc1`, for which the Potency result is “inactive”.

Turning to `CNP(=O)(OC)Oc1ccc(C(C)(C)C)cc1Cl` (stereo not given), the Potency result is “inactive”.

As to `C#CCOC(C(=O)OCCN(C)C)(c1ccccc1)c1ccccc1`, the Potency result was “inactive”.

With `Clc1cccc(SC2CCNCC2)n1`, the Potency result was “inactive”.

For the compound `CC[C@H]1C[C@H]2[C@@H]3CCC4=CC(=O)CC[C@@H]4[C@H]3CC[C@]2(C)[C@H]1O`, the Potency is 21.1 µM (active).

For `CC(Cl)Cl`, the Potency entry was “inactive”.

For `CNC(C)Cc1ccccc1OC` (stereo not given), the Potency entry is “inactive”.

Consider `CCOC(=O)C(Cl)C(C)=O` (stereo not given), for which the Potency entry is “inactive”.

Turning to `O=C(NC(=O)c1c(F)cccc1F)Nc1cc(Cl)c(Oc2ncc(C(F)(F)F)cc2Cl)c(Cl)c1`, the Potency is 8.27 µM (active).
